Assay results: PubChem BioAssay (NCATS)
Results filed as inconclusive are left out. Calls of active or inactive are those of the source. Unless noted, the call rests on the fitted dose curve; in most records, active means well fitted curve in the direction sought with a large enough effect; inconclusive means small, poorly fitted or top-dose-only effect, or another doubt; inactive means no such curve, though single readings can be large; an effect the other way counts as inactive or inconclusive.

Columns and labels:
Furin (Homo sapiens) = Furin (Homo sapiens) (UniProt P09958); test: Furin counterscreen qHTS for Zika virus inhibitors (AID 1347149); further: nearly all actives have a fitted effect of over 70% in size; further: potency means the concentration at half of the fitted maximal effect;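 on activity change, negative = inhibition: purified recombinant full-length human furin enzyme at 5 nM; fluorescence gain from furin cutting a BOC-RVRR-AMC peptide substrate over 15 min; top concentration of the series differs between compounds; plate controls were no-inhibitor control for no effect and no-enzyme control for full effect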
Sequence of Furin (Homo sapiens) (P09958 whole entry, looked up): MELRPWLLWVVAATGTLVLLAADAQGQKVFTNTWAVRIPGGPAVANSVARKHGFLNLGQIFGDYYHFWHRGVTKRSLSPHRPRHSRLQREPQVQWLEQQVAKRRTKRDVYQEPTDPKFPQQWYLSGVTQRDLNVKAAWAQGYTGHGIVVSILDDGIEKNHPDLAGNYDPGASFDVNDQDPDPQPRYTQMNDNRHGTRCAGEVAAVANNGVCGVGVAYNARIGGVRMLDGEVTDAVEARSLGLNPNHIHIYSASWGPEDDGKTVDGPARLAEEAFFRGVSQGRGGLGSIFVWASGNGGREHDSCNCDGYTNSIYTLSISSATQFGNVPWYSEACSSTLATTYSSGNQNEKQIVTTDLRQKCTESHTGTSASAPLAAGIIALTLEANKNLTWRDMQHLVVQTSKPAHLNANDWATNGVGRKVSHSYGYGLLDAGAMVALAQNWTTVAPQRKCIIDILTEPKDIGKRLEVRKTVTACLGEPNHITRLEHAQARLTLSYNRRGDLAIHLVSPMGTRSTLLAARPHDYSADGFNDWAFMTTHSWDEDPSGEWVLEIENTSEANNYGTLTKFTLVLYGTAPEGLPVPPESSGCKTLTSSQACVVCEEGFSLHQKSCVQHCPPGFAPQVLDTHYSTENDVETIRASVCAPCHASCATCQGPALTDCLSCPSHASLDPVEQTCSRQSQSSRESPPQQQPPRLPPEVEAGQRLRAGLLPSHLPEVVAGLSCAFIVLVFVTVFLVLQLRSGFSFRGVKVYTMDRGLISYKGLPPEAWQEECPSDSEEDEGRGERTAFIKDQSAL
Summary of the method: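 Fluorogenic cleavage of BOC-RVRR-AMC (2 microM final, Km ~15 µM) was monitored (ex 340, em 450 nm) at 37C after 15 min RT preincubation of 5 nM furin with compounds in HEPES pH 7.0 buffer with CaCl2 and Triton X-100. Percent inhibition was fitted to a 4-parameter Hill curve.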

[1] = Confirmatory screen GU Rhodamine qHTS for Zika virus inhibitors qHTS (AID 1347157); further: nearly all actives have a fitted effect of over 70% in size; further: potency means the concentration at half of the fitted maximal effect;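 on activity change, negative = inhibition: plate controls were no-inhibitor wells for no effect and no-enzyme wells for full effect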
Summary of the method: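 Compounds, tested up to 114 microM, were incubated for 15 minutes with 25 nM unlinked NS2B-NS3 protease at pH 8.0. Cleavage of 1.5 microM Rhodamine110 substrate was then followed by fluorescence for 15 minutes.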

[2] = target: Cytochrome P450 3A4 (Homo sapiens) (UniProt P08684); test: qHTS Assay for Activators of Cytochrome P450 3A4 (AID 885); further: nearly all actives have a fitted effect of over 65% in size
Sequence of Cytochrome P450 3A4 (Homo sapiens) (P08684 whole entry, looked up): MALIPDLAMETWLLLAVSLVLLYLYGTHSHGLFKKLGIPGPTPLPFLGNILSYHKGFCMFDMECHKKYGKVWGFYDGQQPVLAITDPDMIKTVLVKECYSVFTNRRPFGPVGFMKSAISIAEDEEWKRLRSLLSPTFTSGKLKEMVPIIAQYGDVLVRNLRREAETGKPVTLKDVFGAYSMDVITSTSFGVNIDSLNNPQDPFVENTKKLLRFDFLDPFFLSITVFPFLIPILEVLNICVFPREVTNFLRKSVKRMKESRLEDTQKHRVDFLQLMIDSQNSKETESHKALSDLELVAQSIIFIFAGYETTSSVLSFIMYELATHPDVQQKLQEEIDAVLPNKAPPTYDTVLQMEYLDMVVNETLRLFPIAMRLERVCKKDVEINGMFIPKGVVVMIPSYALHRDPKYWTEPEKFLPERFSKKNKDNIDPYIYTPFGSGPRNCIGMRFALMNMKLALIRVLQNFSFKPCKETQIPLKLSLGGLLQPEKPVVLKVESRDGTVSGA
Summary of the method: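 20nM CYP3A4 + 25uM Luciferin-PPXE (=KM), 200mM KPO4; cpd 10 min RT; NADPH regen, 60 min RT; stop w/ detection buffer, 20 min; luminescence. Normalized to 57 uM ketoconazole.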

[3] = Confirmation and Secondary Assay for Modulators of Hemoglobin Beta Chain Splicing at IVS2 654 locus (AID 910);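 further: HeLa cells stably carrying EGFP split by mutant beta-globin IVS2-654 intron; % of control where 0% means no effect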
Summary of the method: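 HeLa cells stably expressing EGFP interrupted by β-globin IVS2-654 intron, seeded overnight in Opti-MEM/2% FCS, then treated 2 days at 37 °C. Restored splicing read as total peak GFP intensity per well by laser scanning cytometry (488 nm excitation, 500–520 nm emission); 500 nM antisense PNA as control.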

[4] = Confirmation and Secondary Assay for Modulators of Hemoglobin Beta Chain Splicing at IVS2 705 locus (AID 930);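 further: HeLa cells stably expressing the EGFP-705 splicing reporter; GFP fluorescence per well restored by corrected splicing of the IVS2-705 intron in EGFP; % of control where 0% means no effect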
Summary of the method: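 Fluorescence gain (488 nm laser, 500-520 nm PMT) reflects restored correct splicing of a mutant IVS2-705 intron inside EGFP in stably transfected HeLa cells after 2-day compound treatment.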

[5] = qHTS Assay for Lipid Storage Modulators (AID 1519; calls by dose curve; on activity change, negative = inhibition: on the % scale 0 is the no-effect control and ±100 the full control effect); details: Drosophila S3 cells, BODIPY lipid droplet/cell ratio, laser cytometry, cells loaded with oleic acid
Summary of the method: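 Cells seeded at 5,000 per well were treated with compounds over a concentration series and loaded with oleic acid (400 uM, as added). Lipid droplet fluorescence (488 nm excitation, 500-530 nm channel) was read by laser-scanning cytometry and normalized to 20 uM Triacsin C.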

[6] = target: Tyrosyl-DNA phosphodiesterase 1 (Homo sapiens) (UniProt Q9NUW8); test: Confirmation Assay for Inhibitors of Tyrosyl-DNA Phosphodiesterase (TDP1) (AID 489007); details: recombinant human TDP1 enzymatic activity, dose-response; further: potency means the concentration at half of the fitted maximal effect; nearly all actives have a fitted effect of over 40% in size
Sequence of Tyrosyl-DNA phosphodiesterase 1 (Homo sapiens) (Q9NUW8 whole entry, looked up): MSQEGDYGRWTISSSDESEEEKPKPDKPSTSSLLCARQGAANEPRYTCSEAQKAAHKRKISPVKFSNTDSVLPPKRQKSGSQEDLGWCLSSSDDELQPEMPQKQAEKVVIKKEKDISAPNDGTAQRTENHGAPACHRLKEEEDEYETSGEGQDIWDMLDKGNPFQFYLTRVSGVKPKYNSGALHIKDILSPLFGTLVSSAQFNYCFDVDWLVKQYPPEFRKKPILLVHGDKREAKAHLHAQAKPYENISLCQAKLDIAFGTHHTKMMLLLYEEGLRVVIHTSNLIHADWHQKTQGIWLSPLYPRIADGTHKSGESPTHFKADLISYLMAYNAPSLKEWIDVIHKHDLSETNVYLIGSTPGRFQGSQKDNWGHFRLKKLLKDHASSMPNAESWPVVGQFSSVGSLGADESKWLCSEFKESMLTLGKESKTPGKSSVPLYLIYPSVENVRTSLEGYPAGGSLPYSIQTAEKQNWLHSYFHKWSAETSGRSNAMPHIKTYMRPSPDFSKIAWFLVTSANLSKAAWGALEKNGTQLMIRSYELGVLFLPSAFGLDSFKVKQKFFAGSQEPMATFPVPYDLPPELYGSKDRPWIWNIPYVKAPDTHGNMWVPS
Summary of the method: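 Confirmation of primary-screen follow-ups in a qHTS format. Substrate cleavage by Tdp1 (1 nM) of a 3'-phosphotyrosine-FITC, 5'-biotin oligo (15 nM) was monitored as decreased AlphaScreen signal after a 5 min room-temperature reaction.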

[7] = ZIKV-mCherry secondary qHTS for Zika virus inhibitors (AID 1347158); further: top concentration of the series differs between compounds
Summary of the method: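 After overnight seeding at 37 °C, Vero cells receive compound and then ZIKV-mCherry (MOI 1). Following 48-72 h infection, cells are fixed, counterstained with Hoechst, and imaged; percent infected cells is derived from an mCherry intensity cut-off of 450 RFU.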

[8] = tested on: Zika virus NS2B-NS3 protease (linked); test: 384 well plate NINDS AMC confirmatory qHTS for Zika virus inhibitors (AID 1347163); further: potency means the concentration at half of the fitted maximal effect; nearly all actives have a fitted effect of over 50% in size
Summary of the method: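 Linked protease 5/30/60 nM final; cpds up to 1 mM final, ~15 min preinc. Substrate Ac-VKTGKR-AMC 30 microM final. RT, dark, 25 min; FI ex 355/em 460; normalized to no-enzyme/no-inhibitor ctrls.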

[9] = tested on: Zika virus NS2B-NS3 protease (linked construct); test: 384 well plate NINDS Rhodamine confirmatory qHTS for Zika virus inhibitors (AID 1347164);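 further: fluorescence from protease cleavage of Ac-LKRR-rhodamine 110 substrate; potency means the concentration at half of the fitted maximal effect; nearly all actives have a fitted effect of over 65% in size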
Summary of the method: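 Linked protease at a final 5 nM, 30 nM or 60 nM was preincubated ~15 min with compounds, then given 10 microM Ac-LKRR-Rhodamine 110. Fluorescence (ex 485/em 538 nm) after 25 min in the dark at room temperature.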

SMILES	Potency (Furin (Homo sapiens))	Potency [1]	Potency [2]	outcome [3]	outcome [4]	activity change, negative = inhibition ([5]; at 57.5 µM (top of the series))	max response ([5]; measured here: cell count channel max response) [%]	max response ([5]; measured here: lipid channel max response) [%]	Potency [6]	Potency [7]	Potency [8]	Potency [9]
Cc1ccc(C(=O)Nc2ccc(C(=O)OCc3cc(=O)n4c5c(sc4n3)CCCC5)cc2)cc1	41.8 µM (active)	inactive										
O=c1c(-c2cc(O)c(O)c(O)c2)coc2cc(O)c(O)c(O)c12	inactive	22.4 µM (active)	inactive	inactive	inactive	15.6% (inactive)	7.38	21.8	0.282 µM (active)	inactive	316 µM (active)	126 µM (active)
